NPC1 prom act: NPC1 promoter activation; Potency, µM (titrated, usually from 9.22 µM), for inactives: at the highest dose activation, most hits filed as activators; Huh7 NPC1 promoter luciferase reporter, 24 h; hit rate 2.4% among 320,000; AID 485313; note: % of control where 0% means no effect; nearly all actives have a fitted effect of over 60% in size
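Cells: Huh7 expressing luciferase under the NPC1 promoter, 1500/well. Seeded 2 h, compound added, incubated 24 h at 37 °C. Luciferase reagent, 10 min ambient, then luminescence.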
p53 reactivation: re-activators of mutant p53; H1299 p53-A138V BP100-luciferase reporter, luminescence, 24 h; Potency, µM (top dose mostly 92.2 µM), inactives show top-dose activity change, positive = activation, usual class: activators; hit rate 0.063% among 320,000; AID 504706; note: % of control where 0% means no effect; nearly all actives have a fitted effect of over 45% in size
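p53-null H1299 cells stably carrying temperature-sensitive p53-A138V and a BP100-luciferase reporter were pinned with compounds (4-point, 1:5 series) and held 24 hrs at 37 deg C. Luminescence was read 10 min after detection reagent.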
SMN2 splice up: SMN2 splice variant enhancement; hit rate 2.8% among 210,000; HEK293 SMN2-luciferase splicing reporter, luminescence, 30-36 h; Potency, µM (top dose mostly 46.1 µM), for inactives: top-dose activity change, positive = activation, actives largely listed as activators; note: % of control where 0% means no effect; nearly all actives have a fitted effect of over 55% in size
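qHTS luciferase splicing reporter: luminescence rises when SMN2 exon 7 is included in transfected HEK293 cells. Compound exposure lasted 30-36 h at 37C, with 4.5 mM final sodium butyrate as control, followed by a ONE-Glo read.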
FLuc counter: firefly luciferase modulation, counter-screen for miR-21 project | purified FLuc, Km substrates, luminescence inhibition | hit rate 6.9% among 360,000 | Potency, µM (doses to about 57.5 µM), without a hit: at the highest dose activity change, negative = inhibition, hits mostly inhibitors | P08659;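 note: plate controls were vehicle for no effect and reference inhibitor for full effect; nearly all actives have a fitted effect of over 55% in size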
Target sequence (P08659 whole entry, looked up): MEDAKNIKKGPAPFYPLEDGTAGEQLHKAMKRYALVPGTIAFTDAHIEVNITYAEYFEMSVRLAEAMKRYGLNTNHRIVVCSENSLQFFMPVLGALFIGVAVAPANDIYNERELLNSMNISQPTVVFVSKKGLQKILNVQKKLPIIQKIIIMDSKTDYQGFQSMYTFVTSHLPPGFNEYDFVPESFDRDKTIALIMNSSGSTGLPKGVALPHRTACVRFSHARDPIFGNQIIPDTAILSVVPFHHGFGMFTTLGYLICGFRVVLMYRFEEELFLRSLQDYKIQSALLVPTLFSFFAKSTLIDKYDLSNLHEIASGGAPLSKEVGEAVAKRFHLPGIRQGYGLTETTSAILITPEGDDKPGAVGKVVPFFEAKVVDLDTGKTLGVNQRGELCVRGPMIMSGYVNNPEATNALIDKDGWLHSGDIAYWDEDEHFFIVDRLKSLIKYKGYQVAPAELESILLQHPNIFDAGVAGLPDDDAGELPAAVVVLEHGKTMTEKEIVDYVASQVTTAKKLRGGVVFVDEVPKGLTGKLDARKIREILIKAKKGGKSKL
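Biochemical qHTS of compounds, final roughly 60 µM downward over six points, against 10 nM purified firefly luciferase using Km concentrations of substrates (10 uM D-luciferin, 10 uM ATP) in Tris acetate pH 7.5 buffer; luminescence output.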
Rab9 promoter act: Rab9 promoter activation; Huh7 Rab9 promoter-luciferase reporter, luminescence, 24 h; Potency, µM (series often up to 9.22 µM), for inactives: at the highest dose activation, negative = inhibition, usual class: activators; hit rate 2.8% among 320,000; AID 485297; note: % of control where 0% means no effect; nearly all actives have a fitted effect of over 60% in size
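Promoter activation is measured as luciferase luminescence in Huh7 cells stably transfected with a Rab9 promoter–luciferase construct, following 24 h compound exposure at 37 °C and 10 min reagent incubation at ambient temperature.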
ELG1 genotox: inducers of genotoxicity in HEK293T ELG1-luciferase cells; AID 504466; HEK293T ELG1-luciferase reporter, luminescence, 16 h; hit rate 1.3% among 330,000; Potency, µM (highest dose often 46 µM), for the others: top-dose activity change, positive = activation, most hits filed as activators; note: % of control where 0% means no effect; nearly all actives have a fitted effect of over 60% in size
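Quantitative HTS format in 1536-well plates. HEK293T ELG1-luciferase reporter cells receive test compound and are incubated 16 hr at 37 °C, 5% CO2; ONE-Glo added, 30 min room temperature, then luminescence read.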
Active calls of the source: *; ? = inconclusive; . = no result given; [ ] = another dose, or the depositor's remark. Compounds with a hit are over-represented: about 7.3% of the library has one in this group of screens. Calls come from the whole dose curve; as a rule, active = well fitted curve in the direction sought with a large enough effect; inconclusive = small, poorly fitted or top-dose-only effect, or another doubt; inactive = no such curve, though single readings can be large; an effect the other way counts as inactive or inconclusive. Potency is the fitted concentration of half-maximal effect.

SMILES	NPC1 prom act	p53 reactivation	SMN2 splice up	FLuc counter	Rab9 promoter act	ELG1 genotox
COc1cc(/C=N/NC(=O)c2cc(C34CC5CC(CC(C5)C3)C4)[nH]n2)ccc1O	2%	-14%	20%	13µM*	1%	?
Cn1c(COc2ccc(C(=O)O)cc2)nc2ccccc21	-4%	1%	.	-20%	0%[1.84 µM]	0%
Cc1ccc(NC(=O)N2CCc3ccccc32)cc1C	0.5µM*	2%	1.4µM*	0.67µM*	0.32µM*	0.65µM*
CCN1CCN(Cc2nc3cc(NC(=O)c4ccccc4[N+](=O)[O-])ccc3n2CC)CC1	.	.	.	-5%	.	.
CCc1ccc(-c2cc(N)n(-c3ccccc3)n2)cc1	0.56µM*	?	5µM*	1.7µM*	1.3µM*	2.6µM*
CCOc1ccc(NC(=O)c2nccnc2CO)cc1	1.4µM*	?	8.9µM*	9.5µM*	2.8µM*	?
O=C(c1cc2c(s1)CCCC2)n1cccn1	-1%	12%	-1%	21µM*	-6%	5%
CS(=O)(=O)N1CCC(N2CCN(Cc3ccccc3)C(=O)C2=O)CC1	.	.	.	-2%	.	.
Cc1ccc(-c2nc(S(=O)(=O)c3ccc(C)cc3)c(SCC(=O)Nc3ccc(F)cc3)o2)cc1	.	.	-2%	-2%	.	.
CCOC(=O)c1c(C)[nH]c(C(=O)O)c1C	1%	-1%	8%	3%	2%	2%
O=C(CSc1ccc(-c2cccs2)nn1)N1CCCCCC1	17%	?	?	?	24%	9%
O=C(Nc1nnc(CSCc2ccc(Cl)cc2)s1)c1cccc([N+](=O)[O-])c1	6%	-12%	-23%	-14%	-2%	-3%
O=C(CSc1ccc2nc(-c3ccccc3)cn2n1)NCC1CCCO1 (centres undefined)	?	4%	.	19µM*	?	10%
Clc1ccc2c(c1)[C@H]1OCC[C@H]1[C@@H](c1ccco1)N2	?	?	22µM*	4.8µM*	?	?
COc1ccc(C(=O)Nc2nc3c(s2)Cc2cc(OC)ccc2-3)cc1	-1%	-4%	-38%	?	5%	-8%
O=C(O)CSc1ncnc2sc(-c3ccccc3)cc12	8%	0%	2%	13µM*	13%	-5%
O=C(c1cc2c(s1)-c1ccccc1OC2)N1CCN(c2ccccc2)CC1	5%	4%	0%	-12%	-5%	-18%
COc1ccc(-c2nc3scc(CCNS(=O)(=O)c4ccc5c(c4)OCCO5)n3n2)cc1	.	.	.	-18%	.	.
COc1ccc(-c2nc3c4cnn(-c5ccccc5F)c4ncn3n2)cc1	.	.	16%	?	.	.
Oc1ccc(-c2csc(Nc3ccccn3)n2)cc1	2µM*	?	.	6.7µM*	3.2µM*	7.3µM*
COCCn1c(C)cc(/C=C2/SC(=O)N(C(C)C(=O)OC)C2=O)c1C (centres undefined)	1.4µM*	10%	.	2.4µM*	1.6µM*	8.2µM*
O=C(Nc1ccc(F)cc1)/C(Cl)=C/c1ccccc1	4µM*	0%	14µM*	1.2µM*	2.5µM*	?
CCOc1ccccc1C(=O)Nc1ccc2nc3n(c(=O)c2c1)CCCCC3	-7%	3%	.	15µM*	5%	-1%
COc1ccc(Cl)cc1NC(=O)CSc1nc(-c2ccco2)cc(C(F)(F)F)n1	.	.	3%	-2%	.	.
NC(=O)c1sc(=S)n2c1[nH]c(=O)c1sccc12	0%	?	25%	?	2%	-5%
SMILES	NPC1 prom act	p53 reactivation	SMN2 splice up	FLuc counter	Rab9 promoter act	ELG1 genotox
Clc1ccc(Cn2c(/C=C/c3ccco3)nc3ccccc32)cc1	?	?	95%	11µM*	3.5µM*	14%
O=C(NN1C(=O)/C(=C/C=C/c2ccco2)SC1=S)c1ccncc1	-3%	12%	.	21µM*	3%	0%
CC(C)Sc1nc2sc(-c3ccccc3)cc2c(=O)n1N	10%	-3%	2%	-8%	7%	2%
CSc1ncccc1C(=O)OCC(=O)c1cc2ccccc2o1	10%	-1%	5%	21µM*	-9%	3%
CN(C)CCCNC(=O)/C(=N\O)c1ccccc1	-2%	-2%	-7%	6%	9%	2%
COc1cc(NC(=O)N2CCC(CN3CCOCC3)CC2)cc(OC)c1OC	.	.	.	-2%	.	.
COc1ccc(C(=O)Nc2ccc(C(=O)NCCc3ccccc3)cc2)cc1	-3%	4%	.	-6%	-2%	6%
CCN(CC)c1ccc(C(=O)NNC(=O)CN2C(=O)NC3(CCCCC3)C2=O)cc1	-6%	5%	.	9.5µM*	1%	9%
CCC1CSC(Nc2ccc(C(=O)/C=C/c3ccc(Br)cc3)cc2)=N1 (centres undefined)	-1%	-15%	-84%	-22%	-6%	?
O=C(O)c1ccc(-c2nnc(-c3cccc(Br)c3)o2)cc1	1.4µM*	?	.	11µM*	1.6µM*	?
Cc1ccc(Nc2cc(C)nc3nncn23)c(C)c1	.	.	-1%	-6%	.	.
CC(Nc1oc(-c2ccccc2)nc1-c1ccc(C(F)(F)F)cc1)c1ccccc1 (centres undefined)	.	.	3%	.	.	.
Cc1nc2nc(CNC(=O)c3cccc(F)c3)nn2c(C)c1CCC(=O)Nc1cccc(Cl)c1	.	.	.	2%	.	.
c1ccc2c(c1)Cc1cc(CN3CCOCC3)ccc1-2	4µM*	?	14µM*	9.5µM*	?	?
O=C(Nc1ccc(-c2nc3ccccc3o2)c(O)c1)c1cc(Cl)ccc1Cl	.	.	5%	?	.	.
Cc1cn2c(=O)cc(COC(=O)c3ccc(NC(=O)COc4ccccc4F)cc3)nc2s1	.	.	.	5%	.	.
C/C(=N\NC(=O)c1ccn[nH]1)c1cn(C)nc1C	?	29%	11µM*	12µM*	?	?
COc1ccc(N2CCN(C(=O)CN3C(=O)CSc4c3c(C)nn4-c3ccccc3)CC2)cc1	.	.	.	0%	.	.
CCOC(=O)c1sc(NC(=O)c2cc3c(s2)CCC(C)C3)nc1C (centres undefined)	-35%	-2%	7%	4.8µM*	-30%	10µM*
CCc1ccc(NC(=O)NC2CCCCCCC2)cc1	0.71µM*	?	.	3.8µM*	1.1µM*	?
COc1ccc(C(=O)Nc2cccc(-c3nc4cccnc4s3)c2C)c(OC)c1	.	.	.	-17%	.	.
Cc1cc2nn(-c3cccc4ccccc34)nc2cc1N	?	?	13µM*	4.8µM*	2.8µM*	13µM*
Cc1ccc(NC(=O)C(=O)NNC(=O)c2ccccc2C)cc1Cl	1%	-3%	10%	-10%	-1%	-1%
CN(C)c1ccc(/C=N/OC(=O)Nc2ccccc2)cc1	0.71µM*	21%	.	1.1µM*	0.45µM*	?
O=C(Nc1nnc(C2CC2)s1)c1cc2c(s1)CCCCCC2	23%	11%	?	7%	9%	14%

Screening data as filed in PubChem.
